# Reference: ChEMBL document CHEMBL1157539, “Thousands of chemical starting points for antimalarial lead identification” (Nature, 2010)
# Legend:
# Format in all cases: functional
# Plasmodium falciparum [1] = test: GSK_TCMDC: Inhibition of Plasmodium falciparum 3D7 in whole red blood cells, using parasite LDH activity as an index of growth. Test compounds present at 2uM
# Plasmodium falciparum [2] = test: GSK_TCMDC: Inhibition of Plasmodium falciparum Dd2 in whole red blood cells, using parasite LDH activity as an index of growth. Test compounds present at 2uM
# HepG2 = test: GSK_TCMDC: Percent inhibition of human HepG2 cell line. Test compounds present at 10uM.
SMILES,Inhibition (Plasmodium falciparum [1]),Inhibition (Plasmodium falciparum [2]),Inhibition (HepG2)
CCCOc1cc(OCCC)cc(-c2ccc(C(=O)Nc3ccc4ccc(C)nc4c3)c(=O)[nH]2)c1,100%,76%,11%
CN(Cc1cccc(F)c1)C1CCN(c2cc(NC(=O)c3ccc(F)cc3)ccn2)C1.O=C(O)C(F)(F)F (stereo not given),83%,14%,7%
Cc1cc(C2CCN(CCCCNC(=O)c3ccc(-c4ccc(C(F)(F)F)cc4)cc3)CC2)c(C)cc1OCC#N,100%,58%,40%
O=C(CSc1nccn1Cc1ccco1)Nc1cc(C(F)(F)F)ccc1Cl,91%,66%,9%
N#Cc1c(N)n(CCc2ccc(F)cc2)c2nc3ccccc3nc12,92%,36%,8%
CC(Cc1ccc(CN(CC(N)=O)Cc2ccc(CC(C)NCCc3cccc(Cl)c3)cc2)cc1)NCCc1cccc(Cl)c1.O=C(O)C(F)(F)F (stereo not given),95%,68%,26%
O=C(O)C(F)(F)F.O=C1OC(c2ccccc2)(c2ccccn2)CN1C1CCN(Cc2cccn2-c2ccc(Cl)cc2)CC1 (stereo not given),99%,98%,21%
CCn1c(-c2nonc2N)nc2cnc(Oc3cccc(NC(=O)c4ccc(OCCCN5CCCCC5)cc4)c3)cc21,90%,12%,38%
COc1ccnc(NCCCNCc2cn(S(=O)(=O)c3ccccc3)c3ccccc23)c1,99%,18%,57%
CS(=O)(=O)CCCNCc1ccc(-c2cc3c(Nc4ccc(OCc5ccccc5)cc4)ncnc3cn2)o1,87%,16%,10%
